Source: PubChem BioAssay AID2314 (National Center for Advancing Translational Sciences (NCATS), 2010)
About 37,000 (12%) of roughly 300,000 compounds were called active. This is one part of a sample in which actives are shown more often than they occur. Values without a mark were called inactive. Rule as the data show it: active = max response mostly above about 13% (no sharp cut-off); inactive = mostly below about 14%.

Assay: Cycloheximide Counterscreen for Small Molecule Inhibitors of Shiga Toxin; also: read at 38.3 µM for the half of the compounds with a filed dose; 0% is about no effect
Details: cell reporter, cycloheximide protein synthesis inhibition counterscreen; stronger effect = higher value

| Compound | max response |
| --- | --- |
| CCCNC(=O)CCc1c(C)nc2c(c(C)nn2-c2ccccc2)c1C | -1.68% |
| CC(C)(C)n1nnnc1C(c1ccccc1F)N1CCN(C(=O)c2ccco2)CC1 (centres undefined) | -1.72% |
| CSc1ccc(NC(=O)/C=C/C(=O)O)cc1 | 6.1% |
| CCc1nn(CCCN2CCN(c3cccc(Cl)c3)CC2)c(=O)n1CCOc1ccccc1 | -3.76% [middle of 4 runs] |
| O=C(CSc1nnc2ccc(-c3ccncc3)nn12)N1CCCCC1 | -4.64% |
| CC(NC(=O)c1cc(-c2ccccc2)on1)c1ccccc1 (centres undefined) | 3.69% |
| Oc1ccc(/C=N/NC2=NCCCCC2)c(O)c1 | 42% (active) |
| Cc1ccc(S(=O)(=O)N(C)CC(=O)NCCc2c[nH]c3ccccc23)cc1 | 0.209% |
| CC(=O)Oc1ccc2c(=O)oc(-c3ccc([N+](=O)[O-])cc3)nc2c1 | 1.51% |
| Cc1cc(C(=O)COC(=O)c2cccs2)c(C)n1-c1c(C)n(C)n(-c2ccccc2)c1=O | 16.4% |
| CS/C(=C\C(=O)c1ccco1)Nc1ccccc1Cl | 38.1% (active) |
| CC(=O)Nc1ccc(S(=O)(=O)NC2Cc3ccccc3C2)cc1 | -1.22% |
| O=C(C[n+]1cc(Br)cc2ccccc21)c1ccc(F)cc1 | 3.72% |
| O=c1[nH]c(CSc2ccccc2)nc2c1oc1ccccc12 | -1.34% |
| O=C(Nc1ccccc1N1CCN(C(=O)c2ccccc2)CC1)c1ccco1 | -3.96% |
| Nc1ncc(-c2cc3ccccc3oc2=O)s1 | 43.5% (active) |
| O=C(Cn1c(NCCO)nc2ccccc21)c1ccc(Cl)cc1Cl | -1.01% |
| COc1ccc(CNC(=O)/C(C#N)=C/c2cccc(OC)c2OC)cc1 | -1.4% |
| COc1ccc(-c2nc3cnccn3c2NC(C)(C)CC(C)(C)C)cc1O | -1.64% |
| O=C(NCCNc1ccc([N+](=O)[O-])cc1)c1cccc2c(Br)cccc12 | -5.64% |
| Cc1ccc(NC(=O)c2oc(=O)c3ccccc3c2-c2ccccc2)c(C)c1 | -5.99% |
| O=C(COC(=O)Cc1ccccc1)Nc1ccc(F)cc1 | -1.31% |

| Compound | max response |
| --- | --- |
| CCn1nccc1C(=O)Nc1ccc(Cl)c(Cl)c1 | 35.7% (active) |
| COc1ccc(C(=O)NC2CCN(C(=S)Nc3ccccc3)CC2)cc1 | -4.48% |
| CC(C)C(=O)Nc1c(C(=O)c2ccc(F)cc2)oc2ccccc12 | -1.75% |
| CCC1CCCCN1C(=S)Nc1ccc(S(=O)(=O)Nc2ncccn2)cc1 (centres undefined) | -2.13% |
| CCCOc1ccc2c3c(c(=O)oc2c1OCCC)CCC3 | -3.41% |
| O=C(CNC(=O)c1ccc(-c2ccccc2)cc1)OCc1ccc(Cl)cc1 | -0.931% |
| CN(CC(=O)Nc1ccccc1[N+](=O)[O-])Cc1ccc(Br)cc1 | 7.65% |
| O=C(CCn1nnnc1CN1CCOCC1)N1CCC(c2ccccc2Cl)C1 (centres undefined) | -3.06% |
| CCc1ccc(N2CC(C(=O)N3CCCCCC3)CC2=O)cc1 (centres undefined) | 15.1% |
| OCCNc1nc2ccccc2[nH]1 | -3.17% |
| COCc1c(N)c(C)nc(Cl)c1C#N | 14% (active) |
| Cn1c(SCC(=O)NC2CCCCC2)nnc1-c1cc2ccccc2o1 | 10.2% |
| O=C(NCCc1ccc(F)cc1)c1n[nH]c2ccccc12 | 43.7% (active) |
| O=C(Oc1cccc(O)c1)C1CCCCC1 | 1.32% |
| Cc1ccc2nc(/C(C#N)=C\c3ccc(OC(=O)c4cccs4)cc3)[nH]c2c1 | 29.1% (active) |
| O=[N+]([O-])c1ccccc1N/N=C1\CCc2ccccc21 | 22.3% (active) |
| CCN(CC)S(=O)(=O)c1ccc(Cl)c(C(=O)NCCN2CCOCC2)c1 | -7.58% |
| Cc1ccc(NC(=O)CCC(=O)N/N=C/c2ccco2)c(C)c1 | -1.51% |
| O=C(CN1CCN(c2nc(-c3ccccc3)cs2)CC1)NCc1ccc2c(c1)OCO2 | -2.7% |
| O=C(Nc1nc2cc3c(cc2s1)OCCO3)c1cccc(S(=O)(=O)N2CCOCC2)c1 | -5.43% |
| CCCCCCCN=C(C)c1ccccc1O | -3.52% |
| Cc1cc(C)c(OCC(=O)N/N=C/c2ccco2)c(C)c1 | -3.21% |

| Compound | max response |
| --- | --- |
| CCN(CC(=O)Nc1ccc(Cl)c(S(=O)(=O)N(C)C)c1)Cc1nc2ccccc2c(=O)[nH]1 | -3.17% |
| O=C(Nc1ccc(Cl)cn1)Nc1cccs1 | 47.7% (active) |
| Cc1ccc(S(=O)(=O)N2CCC3(CC2)OCCO3)c(C)c1 | -3.35% |
| O=C1N=C(N2CCc3ccccc3C2)S/C1=C\c1ccc(O)cc1 | 10.4% |
| C=CCn1c(SCc2ccc(C(=O)NCCO)cc2)nc2ccccc2c1=O | 0.679% |
| Cc1cc(C)nc(N(C#N)CC(=O)Nc2ccccc2)n1 | -2.23% |
| COc1ccc(OCCCON2C(=O)c3ccccc3C2=O)cc1 | -3.07% |
| CC1CCCC(C)N1C(=O)CSc1nnnn1C1CCCC1 (centres undefined) | 25.7% (active) |
| COc1ccc([N+](=O)[O-])cc1N(CC(O)CN(CC(C)C)CC(C)C)S(=O)(=O)c1ccc(C)cc1 (centres undefined) | 9.04% |
| Cc1cc(NC(=O)Nc2c[nH]c(=O)[nH]c2=O)ccc1Br | 9% |
| CCC(=O)N1CCN(c2ccccc2NC(=O)COc2cccc(C)c2C)CC1 | -0.942% |
| Cc1ccc(SC(=O)COc2ccc(C)c(C)c2)cc1 | -5.87% |
| CCSc1nc2sc3c(c2c(=O)n1-c1ccc(C)cc1)CCN(C)C3 | -1.97% |
| Cc1cc(C)cc(NC(=O)C2CCCN(S(=O)(=O)c3ccc4[nH]c(=O)ccc4c3)C2)c1 (centres undefined) | 1.72% |
| COc1ccccc1OCc1nc2ccccc2s1 | 27.4% (active) |
| COC(=O)c1cnc(Nc2cc(C)ccc2OC)c2ccccc12 | -3.28% |
| CC(=O)NC1CCN(CC(=O)Nc2nccs2)CC1 | 4.21% |
| C=CCNc1ncnc2ccc(Br)cc12 | -5.1% |
| CC(=NCc1ccc2c(c1)OCO2)C1=C(O)c2ccccc2C1=O | 14.2% (active) |
| COc1cc(OC)cc(-c2nc(=S)n3ccsc3n2)c1 | -1.36% |
